# DAX1 inh-1 = inhibits human nuclear receptor DAX1. P51843. HEK293 Gal4-DAX1 luciferase reporter, luminescence. inhibition, % at 6.75 µM. hit rate 0.99% among 340,000. AID 504766;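 active means inhibition above the mean over all tested compounds plus 3 SD, cut at about 4.2% in these data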;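 further: 0% = DAX1-transfected cells with DMSO and 100% = empty-vector control cells with DMSO; inhibition shows as a rise in luminescence from relieved DAX1 repression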
# Target sequence (P51843 207-470 limits assumed): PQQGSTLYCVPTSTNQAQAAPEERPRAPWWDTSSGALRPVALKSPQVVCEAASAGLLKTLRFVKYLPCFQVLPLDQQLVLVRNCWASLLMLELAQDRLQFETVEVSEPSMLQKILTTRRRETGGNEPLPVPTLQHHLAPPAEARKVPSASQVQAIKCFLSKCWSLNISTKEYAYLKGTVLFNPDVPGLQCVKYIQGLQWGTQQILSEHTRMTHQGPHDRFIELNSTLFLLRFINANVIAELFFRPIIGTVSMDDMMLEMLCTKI
# hgDAF12 agonist = agonists of H. glycines DAF-12 nuclear receptor; HEK293 GAL4-hgDAF12 UAS-luciferase reporter, agonist luminescence; normalized to butyrate control; activation, % at 6.8 µM; hit rate 1.8% among 370,000;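 active means activation above a cutoff set at the mean of all screened compounds plus 3 SD, cut at about 10% in these data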;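 further: 0% = DMSO wells and 100% = sodium butyrate wells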
# hcDAF12 agonist = activates DAF-12 receptor from parasite H. contortus | HEK293 hcDAF-12 lit1-tk-luc reporter, luminescence; 0% DMSO, 100% Δ7-dafachronic acid | activation, % at 6.8 µM | hit rate 1.4% among 370,000 | AID 652067;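 active means activation above the mean of all tested compounds plus 3 SD, cut at about 5.5% in these data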;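 further: 100% = response to 3 µM Δ7-dafachronic acid high control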
# ssDAF12 agonist = activators of S. stercoralis DAF-12 nuclear receptor; HEK293 ssDAF-12/GRIP1 lit1-tk-luc reporter, luminescence; % of 3 µM dafachronic acid response; activation, % at 6.8 µM; hit rate 1% among 370,000;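 active means activation above the mean over all tested compounds plus 3 SD, cut at about 0.9% in these data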;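 further: 0% = DMSO-only wells and 100% = 3 µM delta7-dafachronic acid wells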
# DAX1 inh-2 = DAX1 (NR0B1) inhibition, primary screen | HEK293T StAR-luciferase reporter, SF-1/DAX-1 repression relief | inhibition, % at 6.8 µM | hit rate 1.1% among 370,000 | AID 652010;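 active means inhibition above the mean over all tested compounds plus 3 SD, cut at about 3.6% in these data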;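 further: 0% = DAX-1 cells with DMSO and 100% = cells lacking DAX-1 with DMSO; higher inhibition means more luminescence from relief of DAX-1 repression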
# * = called active by the depositor; / = not tested or not shown. Rows were chosen to be rich in hits. Some 4.1% of all compounds tested hit in one or more screens of this group.
SMILES,DAX1 inh-1,hgDAF12 agonist,hcDAF12 agonist,ssDAF12 agonist,DAX1 inh-2
CC(=O)C1=C(O)C(=O)OC1c1ccc(Cl)cc1 (stereo unspecified),4.4*,1,-1,0,0
Cc1cccnc1NC(=O)c1ccc(S(=O)(=O)N2CCCCCC2)cc1,1,1,0,-1,0
Cc1ccc(C2=NOC(=O)/C2=C\c2ccc(C)o2)cc1,5.8*,-1,0,-1,0
O=C(Nc1ccccc1)C1Cc2ccccc2CN1C(=O)c1ccco1 (stereo unspecified),3,13*,6.3*,1.0*,3
COc1cccc(CNC(=O)[C@H]2CCCN2C(=O)[C@H]2CCCN2C(=O)c2cccc(F)c2)c1,/,0,-3,-1,0
COc1ccc(C2N3CC4(C)CN2CC(C)(C3)C4=O)cc1OC (stereo unspecified),5.2*,1,-2,-1,1
Nc1[nH]c(C(=O)c2ccc(Br)cc2)c(-c2ccc(Cl)cc2[N+](=O)[O-])c1C(=O)NCCc1c[nH]c2ccccc12,/,2,1,0,-2
O=C(Cn1c(=O)n(Cc2ccco2)c(=O)c2ccccc21)Nc1cccc(Cl)c1,1,11*,1,-1,0
CCSc1ccc(-c2cccc([N+](=O)[O-])c2)nn1,0,13*,6.2*,0,2
COc1ccccc1N1CCN(S(=O)(=O)c2cc(C(F)(F)F)cc(C(F)(F)F)c2)CC1,7.7*,3,-2,-1,0
Fc1ccccc1-c1n[nH]c(=S)n1N=Cc1ccc(OCc2ccccc2)cc1,/,3,-3,-2,0
COc1ccccc1N1CCN(C(=O)c2cc3cc(F)ccc3[nH]2)CC1,-1,2,5.8*,0,0
O=C1C(=Cc2cccn2-c2ccccc2)C(=O)c2ccccc21,-1,5,2,1.0*,0
CN(C)S(=O)(=O)c1cc(NC(=O)CN2CCc3ccccc32)ccc1Cl,-1,6,5,1.0*,0
COc1cc(NC(=O)C2CCCN(S(=O)(=O)c3ccc(C)c(C)c3)C2)cc(OC)c1 (stereo unspecified),/,4,-4,-2,0
C[N+]1=C2N[C@@H](c3ccccc3)CC(=O)N2/C(=C\c2ccccc2)[C@@H]1Cc1ccccc1,/,-3,-4,-2,/
NS(=O)(=O)c1ccc(NC(=S)NC(=O)C2CCCC2)cc1,1,-2,5.8*,-1,0
COc1ccc(C(=O)COC(=O)c2ccc(N(C)C)cc2)cc1,0,5,-1,-2,-1
COC(=O)CCC(=O)CN,4.7*,-2,0,-1,1
CC(=O)N1CCC(C(=O)Nc2ccc3c(c2)CCC3)CC1,4,-1,1,-1,0
CCCNC(=O)C1(C)CCCN(Cc2ccc(Oc3ccccc3)cc2)C1 (stereo unspecified),/,-1,-2,-1,-1
COc1cccc(CNC(=O)[C@H]2CCCN2C(=O)[C@H]2CCCN2S(=O)(=O)c2cccc(C)c2)c1,/,-1,-1,-2,0
COc1cccc(/C=C/c2nc(C#N)c(NCC(C)C)o2)c1,0,-1,-3,-1,-1
O=C1C(=O)N(c2cccc(Cl)c2)C(c2ccccc2[N+](=O)[O-])/C1=C(\O)c1ccccc1 (stereo unspecified),-1,/,/,/,/
Cc1cc(C)c2[nH]c(O)c(N=Nc3ccc(C(=O)O)cc3)c2c1,-1,2,2,0,0
SMILES,DAX1 inh-1,hgDAF12 agonist,hcDAF12 agonist,ssDAF12 agonist,DAX1 inh-2
O=C(O)c1cccc(-c2ccccc2)c1O,3,0,-1,-1,1
Cc1cc(NC(=O)CSc2nc3ccccc3[nH]2)no1,0,0,-1,-1,0
CC(=O)N1CCN(C2=NC(=O)N(c3ccc(Br)cc3)C(=O)C2)CC1,/,-3,-1,-2,0
O=C(CSc1ncccn1)c1ccccc1Br,4.3*,3,0,-1,0
Cc1cc(OCCN2CCCC2)ccc1[N+](=O)[O-],-1,1,-1,1.1*,0
COc1cc([N+](=O)[O-])ccc1NC(=O)Nc1ccc2c(c1)OCCO2,0,1,-3,-2,0
CC(=O)c1ccc(NC(=O)Nc2cccc3ccccc23)cc1,1,4,-1,0,3.7*
C[C@]12CCC3c4ccc(OCC(=O)O)cc4CCC3C1CCC2=O (stereo partly specified),0,1,-1,-1,0
CCn1c(=O)c2cc(C(=O)NCC(OC)OC)sc2c2ccccc21,6.2*,-2,-2,-1,0
NC(=O)c1cc2ccncc2c2ccccc12,0,11*,-3,-2,0

# Source: PubChem (The Scripps Research Institute Molecular Screening Center)
